Screening results (PubChem BioAssay)
Rows were chosen to be rich in hits. Some 8% of all compounds tested hit in one or more screens of this group.
HT1080-NT tox – kills 2HG-producing HT-1080-NT fibrosarcoma cells; HT-1080-NT fibrosarcoma viability, CellTiter-Glo ATP luminescence, 48 h; Potency, µM (titrated, usually from 46.1 µM), inactives show top-dose activity, negative = less viability, usual class: cytotoxic; hit rate 1.6% among 360,000;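 note: NT is the 2HG producing partner of a matched IDH1 knockdown line; 0% = DMSO-treated cells and -100% = media-only wells without cells; nearly all actives have a fitted effect of over 55% in size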
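Viability of the 2HG-overproducing fibrosarcoma line after 48 hours of compound exposure at 37 degrees C was determined by luminescence with CellTiter-Glo, and concentration-effect curves were then fitted and categorized.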
MCF10A rereplic – inducers of DNA re-replication in MCF 10A breast cells; MCF 10A DNA re-replication, Hoechst nuclear intensity, 48 h; Potency, µM (series often up to 46.1 µM), inactives show top-dose activity, positive = re-replication, usual class: activators; hit rate 2.9% among 350,000; AID 624296; note: % of control where 0% means no effect; nearly all actives have a fitted effect of over 50% in size
KB-3-1 cytotox – kills parental KB-3-1 adenocarcinoma cells; KB-3-1 viability, CellTiter-Glo ATP luminescence, 72 h; Potency, µM (doses to about 46.1 µM), actives largely listed as cytotoxic; hit rate 1.4% among 400,000; AID 1347075; note: % is set by controls: 0 for no effect and ±100 for the full control effect; nearly all actives have a fitted effect of over 60% in size
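Multi-concentration cytotoxicity screen in KB-3-1 cells grown in DMEM lacking phenol red with 10% FBS. After 72 h at 37 °C with compound, ATP-dependent luminescence was recorded.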
SW480 rereplic – DNA re-replication induction in SW480 cells; SW480 DNA re-replication, Hoechst DNA content imaging, 48 h; Potency, µM (titrated, usually from 46.1 µM), inactives show top-dose re-replication activation, most hits filed as activators; hit rate 1.8% among 340,000; AID 624297; note: % of control where 0% means no effect; nearly all actives have a fitted effect of over 55% in size
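Image-based read-out: total Hoechst fluorescence of nuclei (405 nm excitation, 500-530 nm emission), with hits raising the fraction of high-intensity nuclei. SW480 colon cells incubated 48 hr with compounds at 37 C.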
KB-V1 MDR tox – kills drug-selected multidrug resistant KB-V1 cells | hit rate 3.4% among 400,000 | Potency, µM (titrated, usually from 46.1 µM), usual class: cytotoxic | AID 1347076 | KB-V1 MDR cells viability, CellTiter-Glo, 72 h; note: % is set by controls: 0 for no effect and ±100 for the full control effect; nearly all actives have a fitted effect of over 60% in size
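Potencies derive from concentration-effect curves fitted to normalized luminescence (CellTiter-Glo) of KB-V1 cells treated for 72 h at 37 degrees C in phenol-red-free DMEM containing 10% FBS.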
HT1080 IDH1KD tx – HT-1080 IDH1 knockdown cell toxicity (counter line); HT-1080 IDH1 knockdown viability, ATP luminescence, 48 h; Potency, µM (series often up to 46.1 µM), without a hit: at the top dose activity, negative = toxicity, actives largely listed as cytotoxic; hit rate 2% among 360,000; AID 686971;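 note: 0% = DMSO wells and -100% = cell-free medium wells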
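Using the IDH1-knockdown HT-1080 line run in the same batch and compound series as the NT line, viability after 48 h at 37 °C was determined by CellTiter-Glo luminescence and expressed as % activity.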
Active calls of the source: *; i = inactive; ? = inconclusive; . = no result given; [ ] = another dose, or the depositor's remark. Calls come from the whole dose curve; as a rule, active = well fitted curve in the direction sought with a large enough effect; inconclusive = small, poorly fitted or top-dose-only effect, or another doubt; inactive = no such curve, though single readings can be large; an effect the other way counts as inactive or inconclusive. Potency is the fitted concentration of half-maximal effect.

SMILES | HT1080-NT tox | MCF10A rereplic | KB-3-1 cytotox | SW480 rereplic | KB-V1 MDR tox | HT1080 IDH1KD tx
Fc1ccc(-c2cn3cc(C(F)(F)F)cc(Cl)c3n2)cc1 | -11% | ? | i | ? | i | -15%
CCC(C)c1ccc(NC(=O)c2cccnc2)cc1 (stereo not drawn) | -6% | 24% | i | ? | 21µM* | ?
Cc1ccccc1S(=O)(=O)N1C[C@H]2CON(C)[C@H]2C[C@H]1c1cccc(N2CCOCC2)c1 | -1% | -8% | ? | -4% | i | -1%
COc1ccc(CCNC(=O)NCc2noc3ccc(C)cc23)c(OC)c1 | . | . | i | . | i | .
O=C(COc1ccc(C(=O)c2ccc(F)cc2)cc1)Nc1cccc(S(=O)(=O)N2CCOCC2)c1 | -12% | 10% | i | -2% | 12µM* | -13%
Clc1ccc(-c2c[n+](Cc3ccc(Cl)cc3Cl)c3n2CCCCC3)cc1 | 8.2µM* | 15% | ? | 12% | i | 16µM*
COc1ccccc1OCC(=O)Nc1cc(Cl)ccc1N1CCCCC1 | -8% | ? | i | 12% | 15µM* | -6%
CCOC(=O)c1ccc(NC(=O)C2COc3ccccc3O2)cc1 (stereo not drawn) | ? | ? | i | -86% | i | -5%
COc1ccc2c(c1)C(C)=CC(C)(C)N2S(=O)(=O)c1ccc(C)cc1 | 0.92µM* | ? | 2.1µM* | 13µM* | 2.6µM* | 0.92µM*
Cc1ccc(-c2nnn3c2nc(NCCc2ccccc2)c2ccccc23)cc1 | . | . | i | . | i | .
COc1ccc(CNc2nc3ccccc3n2Cc2ccc(C)cc2)cc1OC | -1% | ? | i | 16% | 3.3µM* | 9%
CCOC(=O)c1cnc2ccc(Cl)cc2c1Nc1ccc(N2CCOCC2)cc1 | . | . | i | . | i | .
Cc1cc(C)c2nc(NNC(=O)c3ccc(S(=O)(=O)N4CC(C)CC(C)C4)cc3)sc2c1 (stereo not drawn) | ? | ? | i | ? | i | 12µM*
CC(C)c1ccc(NC(=O)CCc2ccccc2)cc1 | ? | 8.2µM* | ? | ? | 7.3µM* | 5.8µM*
COc1cc(/C=N/NC(=O)c2cc(-c3ccccc3OC(C)C)nc3ccccc23)ccc1O | -20% | 10µM* | 18µM* | ? | 12µM* | ?
COc1ccccc1CNC(=O)c1ccc2nc3[nH]c4ccccc4c3nc2c1 | ? | 18µM* | ? | ? | i | ?
CCOC(=O)c1ccccc1NC(=O)Nc1ccc(OC)c(OC)c1 | -10% | 0% | i | 7% | i | -30%
COc1cccc(CNS(=O)(=O)c2ccc3[nH]c4c(c3c2)CCCCC4)c1 | . | . | 21µM* | . | 21µM* | .
CCN(CC)CCn1c(=S)[nH]c2ccc(Cl)cc2c1=O | ? | 19% | i | 29% | i | ?
COc1ccc(C2CC(c3cccc(Cl)c3)=NN2c2ccc(S(N)(=O)=O)cc2)cc1 (stereo not drawn) | -28% | 1.3µM* | ? | 2.1µM* | ? | -19%
O=C(C1CCCCC1)N1CCC(c2nc3c(nnn3Cc3ccccc3Cl)c(=O)[nH]2)CC1 | -9% | 3% | i | -1% | i | -1%
O=C(CCc1nc(-c2ccccc2F)no1)NC1CCCCCC1 | 1% | 7% | ? | -6% | 16µM* | 5%[9.24 µM]
O=C1CC(c2ccccc2)Cc2nc(NC3CC3)ncc21 (stereo not drawn) | 21% | -2% | i | -8% | i | 6%
CC(=O)c1ccc(S(=O)c2ccccc2)cc1 (stereo not drawn) | -28% | 20% | i | -2% | i | -8%
CC(=O)Nc1ccc(Br)c2ccccc12 | -4% | 4% | i | -13% | i | -5%
SMILES | HT1080-NT tox | MCF10A rereplic | KB-3-1 cytotox | SW480 rereplic | KB-V1 MDR tox | HT1080 IDH1KD tx
CC(C)C(c1nnnn1C1CCCC1)N1c2ccccc2CC1C (stereo not drawn) | -26% | ? | i | ? | 15µM* | -27%
COc1ccc(NC(=O)CC2SC(=Nc3ccccc3)NC2=O)cc1 (stereo not drawn) | -3% | 7% | i | 1% | i | -2%
COCCn1c(=O)[nH]c2cc(C(=O)N3CCN(Cc4ccc5c(c4)OCO5)CC3)ccc2c1=O | 5% | 10% | i | 5% | i | 1%
CC12CCC(C/C1=N\N=C1\NC(=O)/C(=C\c3ccc(Cl)cc3)S1)C2(C)C (stereo not drawn) | 16µM* | 5.2µM* | ? | ? | ? | 21µM*
COc1ccc2nc(C)cc(SCC(=O)N/N=C/c3c(OC)ccc4ccccc34)c2c1 | 10% | -8% | ? | -6% | i | 16%
O=C(NC12CC3CC(CC(C3)C1)C2)N1CCN(C2CCCCC2)CC1 | 3% | 2.1µM* | i | -1% | i | -7%
Nn1cc(-c2ccccc2)nc1SCC(=O)NCCc1ccccc1 | -7% | -2% | i | -4% | 23µM* | -15%
O=[N+]([O-])c1ccc(-c2ccc(S(=O)(=O)NCCN3CCCC3)cc2)cc1 | 18µM* | ? | i | 8% | i | ?
COc1ccccc1-c1noc(-c2ccco2)n1 | -8% | 0% | i | -4% | i | -3%
Cc1nc(SCc2nc3ccc(C(F)(F)F)cc3[nH]2)c2oc3ccccc3c2n1 | . | ? | 16µM* | 6% | i | .
Cc1cc(I)ccc1Nc1nc(NCCN2CCOCC2)nc(N2CCOCC2)n1 | . | . | ? | . | i | .
COc1cccc(-c2ncc3ccccn23)c1 | -14% | -3% | i | 2% | i | -5%
Cc1ccccc1CNC(=O)c1ccc(CN2CC(=O)N3CCCCC3C2=O)cc1 (stereo not drawn) | . | . | i | . | i | .
Cc1ccc(/C=C/C(=O)NCc2cccs2)o1 | 0% | 2% | i | 3% | i | 16%
COc1cc(/C=N/OCC(=O)Nc2cc(C)cc(C)c2)ccc1OCc1ccc(Cl)cc1 | 9% | 20% | ? | . | 21µM* | -4%
COc1ccc(C(O)c2nccc3cc(OC)c(OC)cc23)cc1OC (stereo not drawn) | -13% | 4% | ? | -3% | 8.2µM* | -14%
COc1ccc(S(=O)(=O)N(CC(=O)NCCSc2ccccc2)c2ccc(C)cc2)cc1 | . | . | ? | . | i | .
Cc1ccc(C(C)C)c(OCCCn2c(=O)oc3ccc(C)cc32)c1 | . | . | i | . | ? | .
Cc1cc(C)nc(N2CCC(C(=O)NCCc3ccc(F)cc3)CC2)n1 | 1% | 0% | i | -9% | 13µM* | 0%
CCCc1ccc(OCC(O)CN2CCCC2)cc1 (stereo not drawn) | -18% | 15µM* | i | -2% | i | -19%
